Drawing on PubChem BioAssay AID521 (Sanford-Burnham Center for Chemical Genomics, 2006), this text covers inhibition for 61 compounds.

Values joined by “and” are separate entries in the source; they are usually repeats but may differ in a detail not shown here. Equal entries are not always repeated. Screen size: about 110,000 compounds; about 730 (0.66%) were called active. Cut-off read from the data, not from the text of the source: active = inhibition above about 50%; inconclusive = no clear call, values can overlap the other calls; inactive = below that. This excerpt belongs to a sample that is enriched for actives. Where a structure was tested more than once in an assay, its records may differ in their call.

Tyrosine-protein phosphatase non-receptor type 7 (Homo sapiens), sequence (P35236 whole entry, looked up): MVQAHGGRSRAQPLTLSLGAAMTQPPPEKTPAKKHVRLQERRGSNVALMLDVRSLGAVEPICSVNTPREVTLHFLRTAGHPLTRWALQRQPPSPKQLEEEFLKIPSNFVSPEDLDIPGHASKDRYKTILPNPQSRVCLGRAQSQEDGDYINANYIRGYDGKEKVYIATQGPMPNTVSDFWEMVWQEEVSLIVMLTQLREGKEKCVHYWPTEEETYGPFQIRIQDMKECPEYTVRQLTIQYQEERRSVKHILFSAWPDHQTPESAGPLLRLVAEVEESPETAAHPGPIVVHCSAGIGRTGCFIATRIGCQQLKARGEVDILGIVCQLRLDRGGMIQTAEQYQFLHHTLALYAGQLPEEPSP

The assay concerns the target Tyrosine-protein phosphatase non-receptor type 7 (Homo sapiens) (UniProt P35236). The experiment in a line: inhibitors of human HePTP phosphatase, primary screen, biochemical, absorbance, leukemia target (AID 521).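 Note: plate controls were vehicle for no effect and reference inhibitor for full effect.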 As to conditions: recombinant HePTP phosphatase activity, OD absorbance; at 20 µM; stronger effect = higher value.
Consider `CCOc1ccc(-c2cc(C(=O)Nc3cccc([N+](=O)[O-])c3)c3ccccc3n2)cc1`, for which the inhibition (usually the change of the read-out against control, counted positive when it falls) is 11.5% (inactive).

For `CCOCC(=O)Nc1sc2c(c1C(=O)OCC)CCCC2`, the inhibition is 3.2% (inactive).

In the case of `Cc1cc(C)c2oc(-c3ccc(NC(=O)c4cc5ccccc5o4)cc3O)nc2c1`, the inhibition was -0.1% (inactive).

With `CCOc1cc(/C=N/NC(=O)CC2C(=O)NN=C2C)ccc1O` (stereo unspecified), the inhibition was -5.5% (inactive).

Regarding `COC(=O)c1ccccc1NC(=O)c1cncc(Br)c1`, the inhibition is 5.5% (inactive) and 4.4% (inactive).

For `O=C(c1ccc2c(c1)OCO2)N1CCOCC1`, the inhibition is 104% (active).

Take `Cc1c(C#N)c2nc3ccccc3n2c(=O)/c1=C\c1c(O)n(-c2ccc(Br)cc2)[nH]c1=O`: the inhibition was 103% (active).

Consider `O=[N+]([O-])c1ccc(C=NC23CN4CN(CN(C4)C2)C3)s1`, for which the inhibition is 4.4% (inactive).

Turning to `Nc1nc2nonc2nc1Nc1ccccc1`, the inhibition was 0.4% (inactive).

For the compound `O=c1oc2c3c4c(cc2cc1CCO)CCCN4CCC3`, the inhibition is 11.1% (inactive).

Take `Cc1[nH]n(-c2ccccc2)c(=O)c1/C=N/N(C)C`: the inhibition was -5.9% (inactive).

As to `O=C1C=CC2=C3Oc4c(ccc5cc(O)ccc45)C(c4ccccc4C(=O)O)C3C=CC2=C1` (stereo unspecified), the inhibition is 103% (active).

Take `CCOc1ccc2cc(S(=O)(=O)NCC3CCCO3)ccc2c1` (stereo unspecified): the inhibition is 0.1% (inactive).

For the compound `O=C1NN(c2ccccc2)C(=O)/C1=C/c1cccc(F)c1`, the inhibition was 7.6% (inactive).

In the case of `CC1CCOP(=O)(C(Nc2ccc([N+](=O)[O-])cc2)c2ccc(Br)cc2)O1` (stereo unspecified), the inhibition was -6% (inactive).

On to `O=C(c1ccc2c(c1)OCO2)N1CCNc2ccccc2C1`, for which the inhibition was 7.3% (inactive).

Consider `O=C(CN1C(=O)/C(=C/c2ccccc2F)SC1=S)Nc1ccccc1F`, for which the inhibition was -14.9% (inactive).

Take `COCCNC(=O)/C(=C/c1ccc(-c2cc(Cl)ccc2Cl)o1)NC(=O)c1ccc(C)cc1`: the inhibition was 5.9% (inactive).

With `CCN(C(=S)NC(=O)c1cccnc1)c1ccccc1`, the inhibition was 3.3% (inactive).

On to `COc1cc(/C=C2\SC(=S)NC2=O)cc(Br)c1OCc1c(C)no[n+]1[O-]`, for which the inhibition was -10.3% (inactive).

As for `CN1CN=C2SC3(COC(c4cccc(Br)c4)OC3)C(=O)N2C1` (stereo unspecified), the inhibition is -17.5% (inactive).

With `O=C(N=Nc1c(O)[nH]c2ccc([N+](=O)[O-])cc12)c1cccc(Br)c1`, the inhibition was 56.4% (active).

In the case of `CSc1ccc(-c2c(C#N)c(N)nc3c2c(C)nn3-c2ccccc2)cc1`, the inhibition is 2.8% (inactive).

Consider `COc1cccc(/C=C(/C#N)C(=O)Nc2ccc(F)cc2)c1O`, for which the inhibition is 9.6% (inactive).

On to `O=C(COc1ccc2ccccc2c1Br)c1ccc(Br)cc1`, for which the inhibition is 3% (inactive).

For the compound `O=C(Cc1ccc(Cl)cc1)Nc1ccc(Cl)cc1C(=O)O`, the inhibition is 1.2% (inactive).

As to `O=C(NCC1CCCO1)c1cc(-c2ccccc2)nc2ccccc12` (stereo unspecified), the inhibition is -0.5% (inactive).

As for `COc1ccc(OC)c(N(CC(=O)Nc2cccc(Cl)c2)S(=O)(=O)c2ccc(OC)c(OC)c2)c1`, the inhibition is -8.4% (inactive).

On to `CCOC(=O)C1=C(C)N=c2s/c(=C\c3ccc4c(c3)OCO4)c(=O)n2C1c1ccc(OC)c(Br)c1` (stereo unspecified), for which the inhibition is 3.8% (inactive).

In the case of `O=C1Nc2ccccc2/C1=N\N=C\c1c(F)cccc1Cl`, the inhibition is 14% (inactive).

As to `CCOc1ccccc1C(=O)NCc1ccco1`, the inhibition is 103% (active) and 14.1% (inactive).

Consider `CCOc1ccc(N/C(=N\S(=O)(=O)c2ccc(NC(C)=O)cc2)Nc2nc(C)cc(C)n2)cc1`, for which the inhibition was 104% (active).

On to `O=C1S/C(=C/c2ccc(-c3ccc(Cl)cc3Cl)o2)C(=O)N1c1ccccc1`, for which the inhibition was -6.4% (inactive).

In the case of `O=C1c2ccc3c4c(ccc(c24)C(=O)N1CCOc1ccccc1)CC3`, the inhibition was 3.5% (inactive).

As to `Cc1ccc(-c2ccc(/C=C3\Sc4ccccc4C3=O)o2)c([N+](=O)[O-])c1`, the inhibition was -1.6% (inactive).

For the compound `O=C(O)c1cccc(N2C(=O)c3ccc4c5c(ccc(c35)C2=O)CC4)c1`, the inhibition is 103% (active).

Turning to `COc1cc(/C=C2/SC(=S)N(C)C2=O)cc([N+](=O)[O-])c1O`, the inhibition was 6.6% (inactive).

On to `COc1ccc(C=Nc2ccc(Sc3ccc([N+](=O)[O-])cc3)cc2)cc1OC`, for which the inhibition was -1.2% (inactive).

Turning to `CCOc1ccc(C(=O)Nc2ccc(O)c(-c3nc4ccccc4o3)c2)cc1[N+](=O)[O-]`, the inhibition is 7.1% (inactive).

With `CCCOC(=O)Nc1sc2c(c1C(=O)OCC)CCC2`, the inhibition was -6.2% (inactive).

Take `CCc1ccc2oc(-c3ccc(C)c(NC(=O)c4cc(OC)cc(OC)c4)c3)nc2c1`: the inhibition was -3.6% (inactive).

As to `O=C(NC(=S)Nc1ccc(-c2nc3cc(Cl)ccc3o2)cc1)c1ccco1`, the inhibition was 4.7% (inactive).

Take `COc1ccc(-c2noc(-c3ccc(Br)cc3)n2)cc1`: the inhibition was -4.6% (inactive).

As to `Cc1c(Br)c(=O)[nH]c(=O)n1Cc1ccccc1`, the inhibition is 0.2% (inactive).

In the case of `COC(=O)c1ccccc1NC(=O)c1ccc(Cl)cc1`, the inhibition is 72.5% (active).

As to `O=C(Nc1nccs1)C(c1ccccc1)c1ccccc1`, the inhibition was -5.8% (inactive).

For the compound `Cc1ccc(-c2csc(NC(=O)c3ccc(Cl)cc3)n2)cc1`, the inhibition is 7% (inactive).

As to `O=C1/C(=C/c2ccc(Br)cc2)SC(=S)N1CCc1ccccc1`, the inhibition was 3.2% (inactive).

Regarding `COc1cccc(C(=O)N2N=C(c3ccc(F)cc3)CC2(O)C(F)(F)F)c1` (stereo unspecified), the inhibition was 4.2% (inactive).

Consider `COc1cc(/C=c2\sc3nc4c(C)cc(C)cc4n3c2=O)cc(Br)c1O`, for which the inhibition was 5.3% (inactive).

With `Cc1cccc(N(CC(O)CN(C)C)S(=O)(=O)c2ccccc2)c1` (stereo unspecified), the inhibition was -7.9% (inactive).

On to `CCOC(=O)c1c(N)sc(C)c1CC`, for which the inhibition is -13.6% (inactive).

`CCc1ccc(-n2c(C)cc(/C=C3/SC(=S)NC3=O)c2C)cc1`: the inhibition was 7.1% (inactive).

As for `COc1cccc(C(O)c2nc3ccccc3n2C)c1` (stereo unspecified), the inhibition is -6.5% (inactive).

Turning to `COc1ccc(NCN2C(=O)CSC2=O)cc1Cl`, the inhibition was 5.1% (inactive).

With `Cc1ccc(/C=N/NC(=O)C2CC(=O)N(c3ccc(Cl)cc3)C2)cc1` (stereo unspecified), the inhibition was 4.9% (inactive).

For the compound `COc1cc2c(cc1C)/C(=N/OC(=O)c1ccc(OC)c([N+](=O)[O-])c1)CCC2`, the inhibition is -10.5% (inactive).

Regarding `Cc1ccc(-c2cc(C(=O)Nc3ccccc3)c3ccccc3n2)cc1`, the inhibition is 9.3% (inactive).

For the compound `CSc1nc(=O)n(C)c(C)c1C(C)=O`, the inhibition is -0.4% (inactive).

Take `O=[N+]([O-])c1ccc(C2SCCN2S(=O)(=O)c2ccc3ccccc3c2)cc1` (stereo unspecified): the inhibition was 6.4% (inactive).

Turning to `Cc1cc(C)c2nc3s/c(=C\c4ccc(-c5ccccc5C(=O)O)o4)c(=O)n3c2c1`, the inhibition is 103% (active).
